# Laboratory results reported in PubChem BioAssay (NCI).
# The panel holds about 79,000 compounds, 15% with a hit somewhere; the sample as a whole holds those more often. A number with no mark means an inactive call. Active and inactive are the calls of the source. Cut-off read from the data, not from the text of the source: active = growth inhibition above about 70%; inactive = the rest.
# Key:
# [1] = NCI Yeast Anticancer Drug Screen. Data for the rad50 strain (AID 155);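 note: 0% = growth of vehicle-only cultures of the same strain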; settings: S. cerevisiae rad50 strain growth inhibition, active compounds read high
# Method in brief: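 Growth of the mutant yeast was measured after compound exposure and referenced to vehicle-treated cultures.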
# [2] = NCI Yeast Anticancer Drug Screen. Data for the mec2-1 strain (AID 157); settings: S. cerevisiae mec2-1 strain, active compounds read high
# Method in brief: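 mec2-1 yeast strain, carrying an alteration in DNA damage repair or cell cycle control, was exposed to compounds; growth inhibition was measured relative to vehicle-treated controls.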
# [3] = NCI Yeast Anticancer Drug Screen. Data for the sgs1 mgt1 strain (AID 161);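 note: 0% = growth of cultures given vehicle only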; settings: S. cerevisiae sgs1 mgt1 strain, active compounds read high
# Method in brief: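 This yeast growth screen uses a strain with defined DNA-repair lesions; compound-treated growth is compared with vehicle-treated growth.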
# [4] = NCI Yeast Anticancer Drug Screen. Data for the cln2 rad14 strain (AID 165);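 note: 0% = growth equal to vehicle treated cultures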; settings: S. cerevisiae cln2 rad14 strain, active compounds read high
# Method in brief: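 Yeast carrying cln2 and rad14 alterations (cell cycle control and DNA damage repair) were exposed to compounds. Growth inhibition was measured against vehicle-treated controls.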
# [5] = NCI Yeast Anticancer Drug Screen. Data for the bub3 strain (AID 167); settings: S. cerevisiae bub3 mutant strain, active compounds read high
# Method in brief: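 Whole-cell yeast assay. The mutant strain was incubated with compounds, and growth inhibition was determined by comparison with vehicle-treated cells.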
# [6] = NCI Yeast Anticancer Drug Screen. Data for the mlh1 rad18 strain (AID 175); settings: S. cerevisiae mlh1 rad18 strain growth inhibition, active compounds read high
# Method in brief: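 Growth inhibition of the yeast strain was measured after compound exposure and expressed relative to vehicle-treated controls. The strain carries defined defects in DNA damage repair.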
# [7] = at 5.0 µM (retest, dose inferred, filed as 0.5)
# [8] = at 50.0 µM (retest, dose inferred, filed as 5.0)
SMILES,"growth inhibition [1, 7]","growth inhibition [1, 8]",growth inhibition ([1]; at 50.0 µM),"growth inhibition [2, 7]","growth inhibition [2, 8]",growth inhibition ([2]; at 50.0 µM),"growth inhibition [3, 7]","growth inhibition [3, 8]",growth inhibition ([3]; at 50.0 µM),"growth inhibition [4, 7]","growth inhibition [4, 8]",growth inhibition ([4]; at 50.0 µM),"growth inhibition [5, 7]","growth inhibition [5, 8]",growth inhibition ([5]; at 50.0 µM),"growth inhibition [6, 7]","growth inhibition [6, 8]",growth inhibition ([6]; at 50.0 µM)
NCCNCCN1CC1,-2%,0%,64.9%,1%,1%,0.35%,1%,-1%,39.9%,-2%,-3%,19.1%,-1%,-6%,33%,-1%,-1%,40%
COc1cc(OC)c(/C=C(\C)[N+](=O)[O-])cc1Br,1%,1%,96.5% (active),3%,3%,84.9% (active),2%,-16%,88% (active),3%,0%,66.2%,-1%,0%,92.2% (active),2%,1%,98.7% (active)
C[PH+](C)C.C[PH+](C)C.[Au],36%,70% (active),85.7% (active),30%,89% (active),91.8% (active),59%,82% (active),91% (active),18%,32%,88% (active),27%,57%,89.5% (active),68%,91% (active),89% (active)
O=[As]c1cccc2ccccc12 (stereo not given),99% (active),99% (active),99.3% (active),100% (active),100% (active),99.6% (active),99% (active),99% (active),99.7% (active),100% (active),99% (active),99.2% (active),99% (active),99% (active),99.3% (active),99% (active),99% (active),99.3% (active)
Clc1nc(Cl)nc(Nc2ccccc2Cl)n1,67%,96% (active),99% (active),40%,97% (active),96.7% (active),53%,98% (active),98.9% (active),21%,97% (active),95.8% (active),82% (active),99% (active),98.6% (active),24%,95% (active),97.2% (active)
[C-]#[O+].[Cl][Sn]([Cl])[Cl].[Cl][Sn]([Cl])[Cl].[Pt].c1ccncc1,-11%,97% (active),56.2%,9%,95% (active),54.8%,3%,98% (active),75.3% (active),3%,78% (active),41.8%,-13%,47%,62.1%,-1%,98% (active),70.5% (active)
NC(=O)c1ccc(C(=O)Nc2ccc([As](=O)(O)O)cc2)cc1,30%,21%,-3.85%,6%,3%,-26.7%,22%,3%,-43.2%,2%,-14%,49.4%,-7%,1%,-13.1%,11%,9%,-15.9%
O=P(CCP(=O)(c1ccccc1)c1ccccc1)(c1ccccc1)c1ccccc1.[Cl][Sn]([Cl])([c]1ccccc1)[c]1ccccc1,82% (active),97% (active),87.7% (active),45%,99% (active),90.1% (active),91% (active),98% (active),88.5% (active),32%,97% (active),88.8% (active),81% (active),98% (active),88% (active),88% (active),95% (active),91.6% (active)
CCC[CH2][Sn]1([CH2]CCC)[O]CC(CN2CCCCC2)[O]1 (stereo not given),25%,94% (active),82.7% (active),20%,95% (active),85.4% (active),32%,95% (active),82.8% (active),22%,91% (active),78.5% (active),34%,96% (active),88% (active),30%,96% (active),87% (active)
NC(=O)c1cc([N+](=O)[O-])c(Cl)c([N+](=O)[O-])c1,50%,89% (active),88.2% (active),62%,84% (active),86.3% (active),38%,98% (active),89% (active),36%,97% (active),56.5%,49%,97% (active),88.5% (active),57%,85% (active),88.7% (active)
CCCCCCC(=O)[O][Hg][c]1ccccc1,99% (active),99% (active),99.3% (active),100% (active),100% (active),99.7% (active),100% (active),100% (active),99.7% (active),99% (active),99% (active),99% (active),99% (active),99% (active),99.4% (active),100% (active),99% (active),99.7% (active)
ClCc1ccncc1,38%,73% (active),54.9%,26%,46%,47.2%,55%,69%,69.4%,38%,57%,51%,31%,73% (active),58%,25%,66%,57.6%
NNc1ccccc1,13%,97% (active),98.6% (active),1%,95% (active),97.3% (active),3%,98% (active),98.8% (active),0%,96% (active),96.8% (active),9%,98% (active),96.2% (active),15%,98% (active),98.6% (active)
COc1ccc(O)c(/C=C/[N+](=O)[O-])c1,16%,99% (active),99.4% (active),-1%,99% (active),98.8% (active),20%,99% (active),99.1% (active),5%,98% (active),99.2% (active),41%,99% (active),99.3% (active),21%,99% (active),98.9% (active)
BrP(NC1CCCCCC1)(c1ccccc1)(c1ccccc1)c1ccccc1,43%,97% (active),98.5% (active),39%,99% (active),99.3% (active),47%,98% (active),99.2% (active),12%,97% (active),98.7% (active),25%,98% (active),99% (active),65%,98% (active),99% (active)
Nc1c([N+](=O)[O-])cc(Cl)cc1[N+](=O)[O-],1%,84% (active),73.8% (active),0%,89% (active),63.8%,1%,98% (active),94.2% (active),1%,28%,-14.6%,-3%,86% (active),64.7%,2%,97% (active),78.3% (active)
O=C1C=C(Cl)C(=O)C(Cl)=C1,15%,99% (active),99.4% (active),23%,99% (active),99.3% (active),7%,99% (active),99.5% (active),0%,95% (active),91.5% (active),10%,99% (active),99.3% (active),20%,99% (active),99.4% (active)
Clc1ccc(Cl)c(Cl)c1,-10%,99% (active),98.4% (active),-3%,97% (active),99% (active),-6%,98% (active),98.8% (active),8%,92% (active),96.5% (active),-8%,98% (active),62%,2%,99% (active),98.2% (active)
COC1OC(OC)[CH]([Hg][Cl])C1OC (stereo not given),99% (active),99% (active),99.5% (active),99% (active),100% (active),99.7% (active),99% (active),99% (active),99.4% (active),99% (active),99% (active),98.5% (active),100% (active),99% (active),99.2% (active),99% (active),99% (active),99.4% (active)
C[SH+]c1ccccc1N=Cc1ccccn1.C[SH+]c1ccccc1N=Cc1ccccn1.[Ni+2].[O-][Cl+3]([O-])([O-])[O-],-3%,11%,99% (active),-5%,5%,97.2% (active),-1%,12%,99.5% (active),3%,7%,58.2%,-4%,2%,98.8% (active),1%,16%,98% (active)
